Compound activity deposited in PubChem BioAssay by National Center for Advancing Translational Sciences (NCATS).
Shown are actives, neighbours in structure and some others; about 4.7% of the full set was active somewhere.
D3 antag: qHTS of D3 Dopamine Receptor Antagonist: qHTS; D(3) dopamine receptor (Homo sapiens), P35462; D3R cells, DiscoveRx beta-arrestin luminescence, antagonist mode; active compounds read low; max response, negative = inhibition, %; 360,000 tested, 2.5% active; in the data active = max response below about -50%; inconclusive = no clear call, values can overlap the other calls; also: % is scaled to controls: 0 for no effect and ±100 for the full control effect
Target sequence (P35462 whole entry, looked up): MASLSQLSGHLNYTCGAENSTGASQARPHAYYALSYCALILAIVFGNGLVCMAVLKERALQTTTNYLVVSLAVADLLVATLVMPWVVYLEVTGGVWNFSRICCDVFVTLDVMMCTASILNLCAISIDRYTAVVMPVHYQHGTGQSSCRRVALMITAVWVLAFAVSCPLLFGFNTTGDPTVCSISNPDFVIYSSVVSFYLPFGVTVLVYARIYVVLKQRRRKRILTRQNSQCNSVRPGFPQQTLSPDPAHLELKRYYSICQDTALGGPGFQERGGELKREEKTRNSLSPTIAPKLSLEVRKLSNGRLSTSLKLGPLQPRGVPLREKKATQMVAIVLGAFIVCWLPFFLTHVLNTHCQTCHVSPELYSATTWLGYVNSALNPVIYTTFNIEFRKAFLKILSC
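Cells plated overnight at 1500 cells/well, then exposed to library compounds with dopamine controls for 90 minutes at 37 degrees C. DiscoveRx reagent added for 30–60 minutes at room temperature; luminescence read, quantitative HTS format.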
HepG2 tox: qHTS for Inhibitors of TGF-b: Cytotox Counterscreen | HepG2 CAGA-GFP viability, ATP luminescence, 18 h | Potency, µM (doses to about 46.1 µM), inactives show at the highest dose activity change, negative = cytotoxicity, hits mostly cytotoxic | 410,000 tested, 0.76% active; also: potency is read from the fitted curve at half-maximal effect
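CellTiter-Glo luminescence gave cytotoxicity after 18 hours at 37 degrees C. The cells were HepG2 CAGA-GFP in 1% FBS DMEM, stimulated with 500 pg/mL TGF-beta after compound addition. %Activity was normalised to no-cell wells (complete cell-killing) and DMSO (no toxicity), and curves were fitted and classified.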
TGFb inhibitor: qHTS for Inhibitors of TGF-b | AID 588855, 2011 | 410,000 tested, 1.2% active | HepG2 CAGA-GFP TGF-b/SMAD3 reporter, GFP fluorescence, 18 h; TGF-beta stimulated, 500 pg/mL final | Potency, µM (series often up to 46.1 µM), inactives show top-dose activity, negative = inhibition, most hits filed as inhibitors; also: potency is read from the fitted curve at half-maximal effect; % is scaled to controls: 0 for no effect and ±100 for the full control effect; nearly all actives have a fitted effect of over 65% in size
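Using HEPG2 CAGA-GFP reporter cells at 1000 cells/well, we pinned test compounds, stimulated with recombinant TGF-beta (500 pg/mL final) and measured total well GFP after 18 h.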
ATXN viability: Viability Counterscreen for Primary qHTS for Inhibitors of ATXN expression. 400,000 tested, 0.49% active. AID 651635, 2014. Potency, µM (top dose mostly 56.7 µM), usual class: cytotoxic. S2 cells (HEK-293 line with an ATXN2-luciferase reporter) viability, CellTiter-Fluor protease fluorescence, 24 h; also: potency is read from the fitted curve at half-maximal effect; nearly all actives have a fitted effect of over 40% in size
D3 ag: qHTS of D3 Dopamine Receptor Agonist: qHTS. 410,000 tested, 0.58% active. max activation, %. D3R DiscoveRx beta-arrestin cells, luminescence, 90 min; in the data active = max activation above about 30%; also: 0% is about no effect
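Cells at 1500/well, incubated overnight, then treated with pinned compounds (dopamine as control) for 90 min at 37 degrees C. DiscoveRx reagent added for 30 - 60 minutes at room temperature; luminescence read.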
ATXN2 expr inh: Primary qHTS for Inhibitors of ATXN expression. 360,000 tested, 0.72% active. HEK-293 ATXN2-luciferase reporter, luminescence, 24 h. Potency, µM (titrated, usually from 57 µM), for inactives: top-dose activity change, negative = inhibition, usual class: inhibitors. AID 1745845, 2022; also: potency is read from the fitted curve at half-maximal effect; % is scaled to controls: 0 for no effect and ±100 for the full control effect; nearly all actives have a fitted effect of over 55% in size
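ATXN2-luciferase reporter cells (luciferase flanked by upstream and downstream ATXN2 gene portions) were treated 24 h at 37 °C with compounds at up to 57 uM. SteadyGlo luminescence gave expression; GF-AFC fluorescence gave viability.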
An asterisk follows results filed as active; i = inactive; u = inconclusive; x = no result shown. Unless noted, calls follow the shape of the dose curve; as a rule, active = well fitted curve in the direction sought with a large enough effect; inconclusive = small, poorly fitted or top-dose-only effect, or another doubt; inactive = no such curve, though single readings can be large; an effect the other way counts as inactive or inconclusive.

SMILES	D3 antag	HepG2 tox	TGFb inhibitor	ATXN viability	D3 ag	ATXN2 expr inh
COc1ccc(N=c2nc(-c3ccccc3)n(-c3ccc(C)cc3)s2)cc1	x	-102%	4µM*	x	x	x
O=c1cc(-c2ccc([N+](=O)[O-])cc2)c2cc3c(cc2[nH]1)OCCO3	21	-48%	-3%	u	36*	-49%
Cc1cccc2nc(CNC(=O)CN3Cc4ccccc4OC(c4ccccc4F)C3)cn12 (stereo unspecified)	x	x	x	i	x	x
O=C1C=CC(=O)N1CCCCCCN1C(=O)C=CC1=O	-72*	-110%	4.5µM*	x	-14	u
CCn1nc(C(=O)OCC(=O)Nc2nc(-c3ccc(OC)cc3)cs2)c2ccccc2c1=O	90	2%	-10%	i	35*	23%
CCOc1ccc(-c2csc(NC(=O)CSC3=NC(=O)CN3C(C)=O)n2)c2ccccc12	-13	8%	-4%	i	-17	-19%
CC(C)CCN1CCC(CN2C(=O)C(=O)NC[C@@H]2CC(C)C)CC1	u	6%	7%	i	-5	-1%
CN1C(C(=O)c2ccccc2)=C(OC(=O)c2ccc(Br)cc2)c2ccccc2S1(=O)=O	x	-55%	u	i	-25	-15%
CCOC(=O)/C(=C/c1ccc(OC(F)F)cc1)C1=Nn2c(nnc2-c2ccc(Cl)cc2)SC1	-62*	3.2µM*	u	7.9µM*	-17	10µM*
Oc1c(Cl)cc(Cl)cc1C1=NNC(c2ccc(Cl)cc2)C1 (stereo unspecified)	-64*	-26%	-12%	x	-22	-28%
CSc1ccc(CCNC(=O)Cn2ncc3c(=O)oc4ccccc4c32)cc1	x	-23%	-19%	i	-11	0%
CCN1\C(=C/C=C/C=C/c2sc3ccccc3[n+]2CC)Sc2ccccc21	x	x	x	u	-20	x
CCN(CC)CCN1C(=O)c2ccccc2NC1c1ccc(OC)c(COc2ccc(NC(C)=O)cc2)c1 (stereo unspecified)	x	-37%	-7%	x	x	x
CCCCOCCOc1nc(-c2ccc(C(=O)O)c(F)c2)sc1C	x	x	x	x	x	30%
CC(C#Cc1ccc2c(c1)COc1c3ccccc3nn1-2)OC(C)(C)C (stereo unspecified)	82	-5%	5%	i	52*	59%
CCCCC(=O)NC(c1ccc([N+](=O)[O-])cc1)c1c(O)ccc2ccccc12 (stereo unspecified)	-52*	-48%	u	u	-20	u
Cc1ccc(NC2=C(C(=O)c3ccccc3)N(C)S(=O)(=O)c3ccccc32)cc1	-60*	0%	-2%	i	-7	-28%
CCOc1ccc(/C=N/NC(=O)c2ccccc2Cl)cc1CN1CC2CC(C1)c1cccc(=O)n1C2 (stereo unspecified)	-85*	-16%	-4%	i	-94	16%
COc1ccc(C)cc1NC(=O)NCc1cccn1Cc1ccccc1	x	-5%	2%	i	-21	-15%
N#Cc1nc(-c2ccc(COc3ccc(Cl)cc3)o2)oc1N1CCC(C(N)=O)CC1	x	-19%	u	u	0	20µM*
COc1ccc(S[C@@H](CCN2CC[C@H](C)CCC2=O)c2ccccc2)cc1	5	4%	16µM*	u	-19	u
COc1cc2c(cc1OC)CN(Cc1cc(=O)oc3cc(C)c(C)cc13)CC2	5	-14%	8%	i	42*	-7%
N#CCCn1cc(/C=C2\NC(=S)N(c3ccccc3)C2=O)c(-c2ccc(-c3ccccc3)cc2)n1	-22	-4%	10µM*	u	0	u
O=C(CCl)N(CCc1ccccc1)CCc1ccccc1	-20	18µM*	u	u	-4	u
COC(=O)C1=C(C)NC(C)=C(C(=O)OCC(C)=O)C1c1ccccc1[N+](=O)[O-] (stereo unspecified)	x	x	x	u	-11	u
SMILES	D3 antag	HepG2 tox	TGFb inhibitor	ATXN viability	D3 ag	ATXN2 expr inh
Cc1ccc(/C=C2/Sc3ccccc3N(CC(=O)NCC3CCCO3)C2=O)cc1 (stereo unspecified)	6	-12%	0%	u	2	-20%
Cc1ccccc1C1(CC(=O)N2CC3CC4CC(C3)CC2C4)CC(=O)N(Cc2cccnc2)C1=O (stereo unspecified)	x	x	x	i	x	x
CC1O[C@@H](OCC2O[C@@H](Oc3cc(O)c4c(c3)OC(c3ccc(O)cc3)CC4=O)[C@H](O)[C@@H](O)[C@@H]2O)[C@H](O)[C@H](O)[C@H]1O (stereo partly specified)	-58*	-6%	-2%	i	-24	-9%
Cc1cc(C)nc(SCCCNCc2ccc(Br)cc2)n1	-95*	-10%	u	u	-1	x
Cc1ccc(C(=O)N/C(=C/c2ccc(N(C)C)cc2)C(=O)NCC2CCCO2)cc1 (stereo unspecified)	9	-5%	5%	i	35*	-22%
CCc1ccccc1NS(=O)(=O)c1ccc2c(c1)OCC(C(=O)N1CCCC1)O2 (stereo unspecified)	x	-7%	-9%	i	4	-3%
O=C(NC(NC(=S)Nc1cc(Cl)ccc1Cl)C(Cl)(Cl)Cl)c1ccco1 (stereo unspecified)	u	-29%	16µM*	i	-33	u
Cc1cccc(Nc2c3c(nc4ccccc24)CCC3)c1	-27	-32%	u	i	-14	u
C=C/C(C)=C/CC1C(=C)CCC2C(C)(C(=O)O)CCCC12C (stereo unspecified)	22	-16%	-14%	i	4	4%
Cn1cc(C(=O)Nc2ccc(F)c(Cl)c2)cn1	9	-1%	u	i	0	24%
NC(=O)c1ccsc1NC(=O)COC(=O)Cc1ccsc1	9	-7%	-13%	i	4	-2%
COC(=O)c1c(-c2ccc(OC)cc2)oc2ccc(-c3cc(OC)c(OC)c(OC)c3)cc12	77	-99%	u	u	35*	u
Cc1occc1C(=O)Nc1cccc(-c2nc(CNC(=O)c3ccc(N4CCCCC4)cc3)c(C)o2)c1	x	x	x	i	x	x
CC(C)c1ccc(NC(=O)Cn2c(=O)oc3cc(S(=O)(=O)N4CCCC4)ccc32)cc1	x	-17%	-15%	i	-9	-37%
CCn1c(C(O)c2ccccc2)nc2ccccc21 (stereo unspecified)	-7	1%	0%	i	2	-2%
O=C(Oc1cccc(Nc2ncnc3ccccc23)c1)c1ccccc1Cl	-24	-36%	-18%	i	40*	-9%
Cc1c(OCC(=O)N[C@@H](Cc2ccccc2)C(=O)O)ccc2c3c(c(=O)oc12)CCC3	44	5%	12%	i	-9	2%
CC(=O)NC(=O)COC(=O)/C=C/c1c(C)nn(Cc2c(Cl)cccc2Cl)c1Cl	-56*	-1%	0%	i	2	11%
CCOCCN1CCN(C2c3ccccc3CSc3ccccc32)CC1 (stereo unspecified)	-76*	-1%	-21%	i	-34	-5%
